# Assay results published in PubChem BioAssay.
# The source made the active and inactive calls. No rule for the calls is given here. Where a SMILES comes first, the peptide text is derived from it. The star is where a group is joined. Boc = CC(C)(C)OC(=O)*
# Target: Pantothenate synthetase (Mycobacterium tuberculosis (strain ATCC 25618 / H37Rv)) (UniProt P9WIL5)
# Test: Recombinant Mtb pantothenate synthetase (PanC) inhibitors, coupled enzyme, confirmatory (AID 375);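 also: 0% = full reaction with vehicle and 100% = no enzyme background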
# Conditions: coupled enzyme assay; at 10 µM, stronger effect = higher value
# Pantothenate synthetase (Mycobacterium tuberculosis (strain ATCC 25618 / H37Rv)), sequence (P9WIL5 whole entry, looked up): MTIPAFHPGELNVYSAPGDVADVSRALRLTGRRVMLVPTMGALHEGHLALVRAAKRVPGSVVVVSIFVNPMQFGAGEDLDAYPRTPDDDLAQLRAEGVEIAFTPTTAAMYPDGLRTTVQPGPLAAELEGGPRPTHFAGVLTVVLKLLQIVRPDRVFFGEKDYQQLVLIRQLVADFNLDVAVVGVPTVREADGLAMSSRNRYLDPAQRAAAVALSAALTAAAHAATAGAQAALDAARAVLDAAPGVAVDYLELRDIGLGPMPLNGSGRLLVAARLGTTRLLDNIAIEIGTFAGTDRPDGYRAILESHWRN
row,Compound,inhibition
1,NC(=O)c1ccsc1NC(=O)COC(=O)Cc1ccsc1,3% (inactive)
2,Cc1ccc(-c2nc3cnccn3c2Nc2ccc3c(c2)OCO3)o1,2% (inactive)
3,Cc1nnc(SCC(=O)NCc2ccccc2)s1,0% (inactive)
4,CCC(c1nnnn1C(C)(C)C)N1CCN(C2CCCC2)CC1 (stereo unspecified),4% (inactive)
5,O=c1oc2ccccc2c(N2CCCCC2)c1CN1CCCCC1,0% (inactive)
6,CCOC(=O)c1ccc(NC(=O)CCNc2c(N3CCCC3)c(=O)c2=O)cc1,0% (inactive)
7,COC(=O)c1ccc(COC(=O)c2c(C)nn(Cc3ccccc3Cl)c2Cl)o1,0% (inactive)
8,COc1cccc(-n2c(SCC(=O)N3CCCC3)nc3c([nH]c4ccccc43)c2=O)c1,0% (inactive)
9,COc1ccc(CNC(=O)Cn2nc(C(F)(F)F)c3c2CCC3)cc1,3% (inactive)
10,Cc1c(NC(=O)C(C)Oc2ncnc3ccccc23)c(=O)n(-c2ccccc2)n1C (stereo unspecified),0% (inactive)
11,CCOC(=O)C1(CC)NC(c2cccc(F)c2)C2C(=O)N(CC)C(=O)C21 (stereo unspecified),0% (inactive)
12,CCOC(=O)N1CCN(c2nc(-c3ccc(Cl)cc3)cs2)CC1,0% (inactive)
13,CCOC(=O)C1CCN(c2c(N3CCCC(C(=O)OCC)C3)c(=O)c2=O)CC1 (stereo unspecified),6% (inactive)
14,COC(=O)c1ccc2ncccc2c1,0% (inactive)
15,CCC(C)C(NC(=O)OC(C)(C)C)C(=O)NC(CC(C)C)C(N)=O (stereo not drawn) (Boc-Ile-Leu-NH2; configuration not given here),0% (inactive)
16,COc1ccc(CCNc2oc(COc3ccc(F)cc3)nc2C#N)cc1,0% (inactive)
